Source: PubChem BioAssay (National Center for Advancing Translational Sciences (NCATS))
IMPase Li inh – membrane-permeable IMPase blocker, potentiated with lithium. CHO-M1 cells, IP1 TR-FRET (IP-One), carbachol + lithium. Potency, µM (series often up to 59.4 µM), for inactives: at the top dose activity, negative = IMPase inhibition, most hits filed as inhibitors. actives 0.35% (n = 210,000). AID 1457;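 note: IP1 builds up when IMPase is blocked and the TR-FRET signal falls; potency is the fitted concentration of half-maximal effect; plate controls were basal vehicle for no effect and high inhibitor control for full effect; nearly all actives have a fitted effect of over 50% in size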
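CHO-M1, 2000 cells/well, 16–30 h culture; cpd + low Li+, 30 min 37C; lysis with d2-IP1/Eu-anti-IP1 Ab, 10 min RT; TR-FRET 665/620 ratio and 620 channel; AC50 via Hill.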
HPGD inh – blocks human HPGD enzyme activity; actives 4.3% (n = 150,000); purified HPGD, NADH fluorescence kinetic, PGE2 substrate; P15428; Potency, µM, inactives show at the highest dose activity change, negative = inhibition, most hits filed as inhibitors; active = well fitted inhibition curve with a large enough effect, not every such curve was filed as active; inconclusive = small, poorly fitted or top-dose-only effect, or another doubt; inactive = no such curve, though single readings can be large or run the other way; note: potency is the fitted concentration of half-maximal effect; % is set by controls: 0 for no effect and ±100 for the full control effect
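20 nM HPGD preincubated 15 min at room temperature with compound in 50 mM Tris-HCl pH 8, 0.01% Tween 20. Started with 1 mM NAD+ and 30 uM prostaglandin E2; NADH fluorescence (360/450 nm) read 5 times over 30-s intervals, last minus first.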
ALOX12 inhib – blocks human 12-lipoxygenase activity; P18054; purified 12-hLO, xylenol orange hydroperoxide absorbance; Potency, µM (series often up to 57.1 µM), inactives show top-dose activity change, negative = inhibition, hits mostly inhibitors; actives 0.12% (n = 150,000); note: potency is the fitted concentration of half-maximal effect; % is set by controls: 0 for no effect and ±100 for the full control effect; nearly all actives have a fitted effect of over 55% in size
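Hydroperoxide formation by human 12-lipoxygenase from 40 uM arachidonic acid was followed colorimetrically via ferric-xylenol orange complex, using the 573/405 nm absorbance ratio. Enzyme concentration was 150 nM, with 30 min reaction at room temperature.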
IMPase inh – IMPase inhibition in cells. inhibition (IP1 accumulation), % at 46.1 µM. CHO-M1 cells, IP1 accumulation, HTRF TR-FRET ratio. 120,000 tested, under 10 active. P97697; active = well fitted curve in the direction sought with a large enough effect in the signal ratio, not every such curve was filed as active; inconclusive = small, poorly fitted or top-dose-only effect, or a change in a side signal; inactive = no such curve, though single readings can be large or run the other way; the % refers to the signal ratio;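 note: cells stimulated with carbachol in lithium chloride buffer; plate controls were DMSO basal wells for no effect and reference inhibitor wells for full effect; higher means more IMPase inhibition seen as more IP1 and lower FRET ratio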
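Seeded CHO-M1 cells were dosed with compound at up to 46 uM, stimulated with carbachol for 30 min, then lysed in IP-One detection reagents. Higher IP1 lowers the TR-FRET signal.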
NPSR antag – blocks cAMP signaling of the human neuropeptide S receptor | Q6W5P4 | CHO-NPSR cells, cAMP TR-FRET, antagonist mode | Potency, µM (doses to about 38.3 µM), for inactives: top-dose activity change, negative = inhibition, actives largely listed as inhibitors | actives 1% (n = 220,000); note: potency is the fitted concentration of half-maximal effect; % is set by controls: 0 for no effect and ±100 for the full control effect; nearly all actives have a fitted effect of over 50% in size
ALDH1A1 inh-1 – inhibitors of human aldehyde dehydrogenase 1A1; Purified ALDH1A1, NADH fluorescence, propionaldehyde substrate; Potency, µM (titrated, usually from 75.3 µM), for inactives: top-dose activity, negative = inhibition, most hits filed as inhibitors; AID 1030; actives 7.3% (n = 220,000); P00352; active = well fitted inhibition curve with a large enough effect, not every such curve was filed as active; inconclusive = small, poorly fitted or top-dose-only effect, or another doubt; inactive = no such curve, though single readings can be large or run the other way;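 note: potency is the fitted concentration of half-maximal effect; plate controls were no enzyme wells and a reference inhibitor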
Target sequence (P00352 whole entry, looked up): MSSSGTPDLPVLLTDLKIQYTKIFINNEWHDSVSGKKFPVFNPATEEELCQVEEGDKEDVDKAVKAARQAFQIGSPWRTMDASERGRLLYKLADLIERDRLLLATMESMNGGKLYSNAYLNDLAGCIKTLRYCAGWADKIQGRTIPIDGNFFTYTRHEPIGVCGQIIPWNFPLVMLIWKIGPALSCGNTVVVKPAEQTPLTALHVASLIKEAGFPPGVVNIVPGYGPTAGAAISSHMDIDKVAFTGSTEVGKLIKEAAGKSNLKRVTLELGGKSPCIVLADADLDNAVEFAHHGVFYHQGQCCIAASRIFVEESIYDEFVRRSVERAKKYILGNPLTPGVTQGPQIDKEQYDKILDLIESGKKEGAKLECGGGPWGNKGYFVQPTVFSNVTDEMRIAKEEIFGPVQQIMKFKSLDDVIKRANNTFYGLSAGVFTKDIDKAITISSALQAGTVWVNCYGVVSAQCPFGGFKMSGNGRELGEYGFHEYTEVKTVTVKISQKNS
ALDH1A1 inh-2 – Confirms inhibition of human ALDH1A1 with counterscreen | AID 493210 | actives 90% (n = 90) | purified ALDH1A1, NADH fluorescence, propionaldehyde/NAD+ | Potency, µM (top dose mostly 57.1 µM), for the others: top-dose activity change, negative = inhibition, usual class: inhibitors | shares compounds with ALDH1A1 inh-1; calls by dose curve
Starred values were filed as active, the others as inactive; ? = inconclusive; . = no result shown; [ ] = dose if it differs, or a comment. Only some compounds are listed: those with a hit (about 8.9% of all), similar ones and a draw of the others. Unless noted, calls come from the whole dose curve; as a rule, active = well fitted curve in the direction sought with a large enough effect; inconclusive = small, poorly fitted or top-dose-only effect, or another doubt; inactive = no such curve, though single readings can be large; an effect the other way counts as inactive or inconclusive.

SMILES	IMPase Li inh	HPGD inh	ALOX12 inhib	IMPase inh	NPSR antag	ALDH1A1 inh-1	ALDH1A1 inh-2
Cc1cc(C(=O)CSc2nnc(-c3cccs3)n2Cc2ccccc2)c(C)n1C	-5%[38.3 µM]	-4%	-13%	13	-26%[46.1 µM]	?	.
CC(C)CCNC(=O)c1onc(CSc2ccncc2)c1C(=O)NCCC(C)C	.	.	.	.	-33%	.	.
COC(=O)Cc1cc(=O)[nH]c(/N=C(\N)Nc2cccc(C)c2)n1	2%	.	.	.	-9%	14%	.
CC(C)CN1C(=O)c2ccc(C(=O)Nc3nccs3)cc2C1=O	-3%[38.3 µM]	-19%	-1%	11	-9%[46.1 µM]	0.45µM*	0.32µM*
CC1=C(C(=O)OCC(C)C)C(c2cccs2)NC(=S)N1 (centres undefined)	.	.	?	4	5%[46.1 µM]	0.13µM*	0.25µM*
COc1ccccc1NC(=O)CN1CCN(CC(=O)Nc2ccc3c(c2)OCCO3)CC1	25%[38.3 µM]	-2%	-3%	8	-9%[46.1 µM]	3.5µM*	3.2µM*
COc1ccc(CNC(=O)C(c2ccco2)N(Cc2cccs2)C(=O)Cc2cccs2)cc1 (centres undefined)	18%[38.3 µM]	-24%	-5%	11	-21%[46.1 µM]	0.63µM*	1.3µM*
CCOC(=O)c1c(NC(=O)COC(=O)c2ccncc2)sc(C)c1C	6%	.	.	.	6%	?	.
CCCC(=O)Nc1ccc(NC(=S)NC(=O)c2cccs2)cc1	9%	.	.	.	-3%	-8%	.
CCC(=O)N(CCC(c1ccco1)c1ccccc1OC)Cc1cccs1 (centres undefined)	44%[38.3 µM]	-16%	-6%	4	?	?	.
COc1cc(C(C)=O)ccc1COc1ccc(C(=O)OCC(N)=O)cc1OC	-8%	-20%	2%	2	27%	9%	.
Cc1cccc(/N=C/C2=C(O)CC(C)(C)CC2=O)n1	.	.	.	.	21%	.	.
COC(=O)c1ccc(Oc2nc3c(c(=O)n(C)c(=O)n3C)n2CCC(C)C)cc1	28%[38.3 µM]	-18%	4%	4	-6%[46.1 µM]	0.045µM*	0.1µM*
CCOC(=O)c1ccc(-n2c(CN3CCC(O)CC3)nc3ccc([N+](=O)[O-])cc3c2=O)cc1	4%	.	.	.	-25%	?	.
O=C(COC(=O)/C=C/c1ccco1)Nc1ncc(C(F)(F)F)cc1Cl	-2%	-12%	-3%	6	-5%[46.1 µM]	15%	.
COc1ccc(-c2[nH]ncc2CN(Cc2nccn2C)C(C)C)c(F)c1	6%	.	.	.	8%	22µM*	.
CCc1ccccc1NC(=O)Nc1cc(F)ccc1F	-3%	.	.	.	-26%	-3%	.
COc1ccccc1CN(CC(=O)NCc1ccc2c(c1)OCO2)C(=O)c1ccc2c(c1)OCCO2	15%	-1%	-11%	19	-7%	0.079µM*	0.045µM*
COc1ccc(C)cc1NC(=O)CN1CCN(S(=O)(=O)c2ccc(Cl)cc2)CC1	40%[38.3 µM]	-10%	-6%	10	-27%[46.1 µM]	0.32µM*	0.14µM*
O=C(N[C@@H](Cc1ccccc1)C(=O)CCl)OCc1ccccc1	22%	11µM*	-4%	9	?	0.35µM*	0.25µM*
COc1ccc(-c2cc(=O)c3c(O)c(OC)c(OC)c(OC)c3o2)cc1	-4%	-11%	-1%	.	.	0.11µM*	0.63µM*
COc1ccc(OC)c(-n2nnnc2SCC(=O)Nc2ccc3c(c2)OCCO3)c1	.	.	-3%	3	10%[46.1 µM]	0.063µM*	0.1µM*
Cn1cccc1/C=C1\CCc2ccccc2C1=O	0%	.	.	.	-22%	-16%	.
CCCN1C(=O)c2ccc(C(=O)Nc3nccs3)cc2C1=O	16%[38.3 µM]	0%	-5%	4	12%[46.1 µM]	0.28µM*	0.4µM*
COc1cccc(O)c1O	48%	16µM*	?	.	.	0.45µM*	1.6µM*
CC(=O)NC1C(=O)N(CC(C)C)c2ccccc21 (centres undefined)	-13%[38.3 µM]	-8%	11%	6	-4%[46.1 µM]	0.04µM*	1µM*
